Source: PubChem
In the library only some 2.6% were active in any assay of this set; here they are far more common.
EBV LMP1 NFkB – Epstein-Barr LMP1 NF-kappaB reporter inhibition. inhibition, % at 12.5 µM. 0.69% of 350,000 active. AID 504558. LMP1-induced NF-kappaB luciferase reporter cells, luminescence; in the data active = inhibition above about 41%;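 note: 0% = neutral control wells and 100% = reference inhibitor control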
HSP90 inh – blocks HSP90-mediated luciferase refolding in reticulocyte lysate | Rabbit reticulocyte lysate, luciferase refolding luminescence, 3 h | inhibition, % at 5.6 µM | 0.91% of 290,000 active | AID 1789;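 active = inhibition above the screen-wide mean plus 3 SD, computed separately per campaign, cut at about 16% in these data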;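 note: 0% = DMSO wells and 100% = 60 µM geldanamycin wells; inhibitors lower the luminescence because luciferase stays unfolded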
TWEAK-Fn14 inh – blocks TWEAK-Fn14 interaction in a reporter cell assay | TWEAK-stimulated Fn14 reporter cells, luciferase luminescence, 8 h | inhibition, % at 10 µM | 2% of 360,000 active; in the data active = inhibition above about 50%
LGR2 inh – blocks bursicon-induced cAMP signaling via Drosophila LGR2; 0.35% of 380,000 active; inhibition, % at 9.99 µM; AID 720647; HEK293 LGR2, CRE-luciferase, bursicon-stimulated, 4 h;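 active = drop in luminescence signal, shown as inhibition above about 50% in the replicate tests, limit read from the data, passing the limit was not always enough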;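 note: agonist challenge used bursicon conditioned medium at about half maximal strength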
aDG glyco up – alpha-DG glycosylation activation; Pro5-aDG cells, alpha-DG glycosylation AlphaScreen (IIH6); 0% Pro5, 100% B10-LARGE cell signal; activation, % at 10 µM; 0.22% of 360,000 active; AID 624168;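 active = activation of at least 8% versus controls, or a plate z-score of at least 8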;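 note: Pro5 are CHO cells carrying HIG-tagged alpha-DG that lacks glycosylation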
TROY NFkB inh – blocks TROY-dependent signaling in reporter cells; Q293 LMP1-TROYcd NF-kB luciferase reporter, 4 h; inhibition, % at 10 µM; AID 1347056; 0.98% of 360,000 active;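 active = compounds whose plate-normalised and pattern-corrected inhibition of the luciferase reporter signal at the single screening dose is 50% or more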
The depositor's hits bear a star; · = not tested or not shown.

SMILES	EBV LMP1 NFkB	HSP90 inh	TWEAK-Fn14 inh	LGR2 inh	aDG glyco up	TROY NFkB inh
CC(=O)N[C@H]1CC[C@@H](CCNC(=O)C2CCC2)O[C@@H]1CO	·	·	·	1	·	·
Cc1ccc(C(=O)Nc2cnc3ccccc3c2)cc1	79*	87*	105*	·	0	87*
COCc1ccc(C(=O)Nc2cccc(S(=O)(=O)N(C)c3ccccc3)c2)cc1	12	·	37	17	1	33
Cn1c(CC(=O)Nc2ccccc2F)nnc1SCC(=O)NC1=NCCS1	-9	-3	53*	12	0	5
Oc1cccc2ccc(Nc3ccccn3)nc12	75*	-1	-11	·	1	0
CCn1nccc1C(=O)Nc1ccc(Cl)cc1Cl	-20	-2	55*	-19	0	4
Cc1nccn1CC(=O)N/N=C/c1cccs1	-1	3	74*	3	0	-5
O=c1[nH]c(=O)n([C@H]2C[C@H](O)[C@@H](CO)O2)cc1F	50*	1	-3	17	0	-6
Cc1ccc(C(=O)NC(=S)Nc2ccc(-c3ccc(CO)o3)cc2)cc1	-3	4	-5	-14	1	-70
CN(Cc1ccccc1)C(=O)N[C@@H](Cc1ccccc1)C(=O)O	-4	4	81*	·	0	·
CC(=O)N(C)c1ccc(OCC(O)Cn2c(C)nc3ccccc32)cc1 (stereo not drawn)	7	2	17	-14	0	7
O=C(O)CSCC(=O)Nc1ccc(Cl)cc1C(F)(F)F	3	2	-49	-8	0	3
COc1ccccc1/C=C/C=N/n1c(C2CCCCC2)n[nH]c1=S	11	-2	34	5	0	69*
NS(=O)(=O)c1ccc(N2N=C(c3ccccc3)CC2c2ccccc2Br)cc1 (stereo not drawn)	7	·	12	9	0	26
CCOc1cc(/C=N/NC(=O)c2nnn(-c3nonc3N)c2C)ccc1OCc1ccc(F)cc1	-4	0	-37	18	0	-22
Cc1nc(N2CCN(Cc3ccccc3)CC2)nc2c1CCC2	0	0	60*	8	0	12
CCNC(=O)C[C@H]1CC[C@@H]2[C@H](COC[C@H](O)CN2C(=O)Nc2cccc(OC)c2)O1	·	·	·	13	·	·
N#C/C(=C\c1cccc(Br)c1)C(=O)N1CCCCC1	10	17*	24	11	0	-18
COc1cccc(/C=C(\C#N)c2nc3ccccc3[nH]2)c1OCC(=O)O	-6	4	99*	-50	0	-8
COCC(=O)Nc1ccc2c(c1)C(=O)N(C)C[C@H](OC)[C@H](C)CN(Cc1cccc(F)c1)[C@@H](C)CO2	·	·	·	-6	·	·
C[C@@H]1CCCCO[C@H](CN(C)S(C)(=O)=O)[C@@H](C)CN([C@@H](C)CO)C(=O)c2cc(NS(=O)(=O)c3cn(C)cn3)ccc2O1	·	·	·	1	·	·
COc1cccc(N=Nc2ccc(O)c3ncccc23)c1	69*	7	52*	-46	-1	-28
COC(=O)C(NS(=O)(=O)c1ccc(N2CCCC2=O)cc1)c1ccccc1 (stereo not drawn)	67*	-5	-2	-2	1	-1
O=C(Nc1cnc2ccccc2c1)c1ccco1	23	7	57*	·	0	-25
CC(=O)c1cccc(NC(=O)N2CCCC2C(=O)Nc2cccc(C)c2)c1 (stereo not drawn)	-3	0	66*	·	0	12
SMILES	EBV LMP1 NFkB	HSP90 inh	TWEAK-Fn14 inh	LGR2 inh	aDG glyco up	TROY NFkB inh
O=C(NC1=C(Nc2ccc(F)cc2)C(=O)c2ccccc2C1=O)c1ccc(Cl)cc1	-4	1	1	-3	5.4*	18
Nc1nc(N)c2cc(CNc3ccc(Cl)c(Cl)c3)ccc2n1	3	·	98*	107*	0	36
O=C(C[C@@H]1C=C[C@@H](NC(=O)CN2CCOCC2)[C@H](CO)O1)NCc1cccc(F)c1	·	·	·	-3	·	·
COc1ccc(S(=O)(=O)N(C)C[C@H]2Oc3ccc(NS(=O)(=O)c4ccc(F)cc4)cc3C(=O)N([C@@H](C)CO)C[C@@H]2C)cc1	·	·	·	2	·	·
COc1ccc(C(=O)/C=C/C(=O)N(CC(=O)NC2CCCCC2)Cc2ccc(F)cc2)c(O)c1	25	-2	85*	·	-1	89*
COc1cc(/C=N\Nc2nc3ccccc3[nH]2)cc(OC)c1OC	15	2	62*	·	1	51*
NC(=S)n1[nH]c(-c2ccc([N+](=O)[O-])cc2)c(N=Nc2cccc(Cl)c2)c1=O	13	2	72*	31	1	56*
COc1ccc(CN2CC3(C2)CN(Cc2ccc4c(c2)OCO4)[C@H](CO)c2[nH]c4cc(OC)ccc4c23)cc1	·	·	·	-3	·	·
CC(On1c(-c2ccccc2)nc2ccc(Cl)cc21)C(=O)O (stereo not drawn)	-3	-1	-23	-25	0	-61
C[C@H](CO)N1C[C@H](C)[C@@H](CN(C)C(=O)CCCN(C)C)OCCCC[C@H](C)Oc2ccc(NC(=O)c3ccncc3)cc2C1=O	·	·	·	-5	·	·
CCOc1ccc(CN(CCC#N)C(=S)NC(=O)c2ccccc2)cc1	0	-2	-5	9	2	-9
CCOC(=O)c1cnc2ccc(C)cc2c1Nc1ccc(N2CCOCC2)cc1	-2	-1	56*	·	0	25
Cn1c(NCc2ccco2)nc2c1c(=O)n(Cc1ccc(Cl)c(Cl)c1)c(=O)n2C	19	0	50*	·	0	29
